Laboratory results: PubChem BioAssay (NCATS)
Inconclusive results are not listed. Active and inactive are the calls of the source. Calls come from the whole dose curve; as a rule, active = well fitted inhibition curve with a large enough effect; inconclusive = small, poorly fitted or top-dose-only effect; inactive = flat fitted curve, though single readings scatter.

Assay: Confirmatory screen GU Rhodamine qHTS for Zika virus inhibitors qHTS (AID 1347157); note: nearly all actives have a fitted effect of over 70% in size
In short: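 In dose–response format, inhibition of unlinked protease (25 nM) was measured with 1.5 microM bis-peptide Rhodamine110 substrate. Aprotinin served as the intraplate control.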
Potency is the fitted concentration of half-maximal effect.

Row | SMILES | Potency
1 | CC(C)=CCOc1ccc(/C=C/C(=O)c2ccc(OCC=C(C)C)cc2OCC(=O)O)cc1 | 5.62 µM (active)
2 | C=C[C@H]1CN2CC[C@H]1C[C@H]2[C@H](O)c1ccnc2ccc(OC)cc12 | inactive
3 | Oc1c(Cl)cc(Cl)c(Cl)c1Cc1c(O)c(Cl)cc(Cl)c1Cl | 15.8 µM (active)
